ELG1 genotoxic: qHTS screen for small molecules that induce genotoxicity in human embryonic kidney (HEK293T) cells expressing luciferase-tagged ELG1; HEK293T ELG1-luciferase reporter, luminescence, 16 h; Potency, µM (titrated, usually from 46 µM), usual class: activators; hit rate 1.3% among 330,000; AID 504466, 2011; note: nearly all actives have a fitted effect of over 60% in size
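Screening used a luciferase reporter fused to human ELG1 in HEK293T cells. Luminescence was read on a CCD plate imager after 16 hr exposure and 30 min ONE-Glo incubation.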
FLuc modulator: qHTS profiling assay for firefly luciferase inhibitor/activator using purifed enzyme and Km concentrations of substrates (counterscreen for miR-21 project); Luciferin 4-monooxygenase (Photinus pyralis), P08659; purified FLuc, Km substrates, luminescence inhibition; Potency, µM (top dose mostly 57.5 µM), actives largely listed as inhibitors; hit rate 6.9% among 360,000; AID 588342, 2011; note: nearly all actives have a fitted effect of over 55% in size
Target sequence (P08659 whole entry, looked up): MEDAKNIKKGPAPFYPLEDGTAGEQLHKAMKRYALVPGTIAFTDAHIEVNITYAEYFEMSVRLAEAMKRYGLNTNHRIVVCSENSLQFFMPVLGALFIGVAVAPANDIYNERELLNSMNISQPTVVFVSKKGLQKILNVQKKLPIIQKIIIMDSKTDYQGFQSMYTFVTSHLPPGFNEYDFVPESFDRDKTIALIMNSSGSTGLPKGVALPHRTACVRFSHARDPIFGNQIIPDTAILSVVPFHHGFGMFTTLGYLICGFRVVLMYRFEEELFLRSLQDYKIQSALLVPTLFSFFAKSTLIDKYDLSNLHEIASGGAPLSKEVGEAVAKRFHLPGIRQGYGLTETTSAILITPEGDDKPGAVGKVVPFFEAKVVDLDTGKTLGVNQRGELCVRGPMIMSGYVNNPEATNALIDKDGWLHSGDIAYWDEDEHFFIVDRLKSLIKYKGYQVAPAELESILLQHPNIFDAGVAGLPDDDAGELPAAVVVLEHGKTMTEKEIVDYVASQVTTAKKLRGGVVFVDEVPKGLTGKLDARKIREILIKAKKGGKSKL
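Biochemical qHTS of compounds, final roughly 60 µM downward over six points, against 10 nM purified firefly luciferase using Km concentrations of substrates (10 uM D-luciferin, 10 uM ATP) in Tris acetate pH 7.5 buffer; luminescence output.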
NPC1 prom act: qHTS Assay for NPC1 Promoter Activators | Huh7 NPC1 promoter luciferase reporter, 24 h | Potency, µM (highest dose often 9.22 µM), usual class: activators | hit rate 2.4% among 320,000 | AID 485313, 2010; note: nearly all actives have a fitted effect of over 60% in size
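Compounds in DMSO were transferred onto Huh7 NPC1-luciferase reporter cells pre-incubated 2 h; after 24 h at 37 °C, Amplite reagent was dispensed and luminescence recorded 10 min later.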
SMN2 splice up: qHTS Assay for Enhancers of SMN2 Splice Variant Expression. Potency, µM (titrated, usually from 46.1 µM), usual class: activators. HEK293 SMN2-luciferase splicing reporter, luminescence, 30-36 h. hit rate 2.8% among 210,000; note: nearly all actives have a fitted effect of over 55% in size
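HEK293 cells carry an SMN2 […]–luciferase reporter in which exon 7 inclusion puts luciferase in frame. Cells were plated 10-12 h before compound addition, then incubated 30-36 h at 37C. ONE-Glo luminescence was read; sodium butyrate at 4.5 mM final served as control.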
KinaseGlo FLuc: Counterscreen for Luciferase (Kinase-Glo TM) Inhibition | Luciferin 4-monooxygenase (Photuris pensylvanica), Q27757 | Kinase-Glo luciferase, ATP luminescence, 8 min | Potency, µM (top dose mostly 38.3 µM), usual class: inhibitors | hit rate 0.28% among 200,000 | AID 1379, 2008; note: nearly all actives have a fitted effect of over 60% in size
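Recombinant Kinase-Glo luciferase, 10 uM ATP (linear range), luciferin; imidazole pH 7.2 / KCl / MgCl2 / Tween / BSA buffer; 8 min RT; luminescence.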
Rab9 promoter act: qHTS Assay for Rab9 Promoter Activators; hit rate 2.8% among 320,000; Potency, µM (doses to about 9.22 µM), hits mostly activators; Huh7 Rab9 promoter-luciferase reporter, luminescence, 24 h; note: nearly all actives have a fitted effect of over 60% in size
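Promoter activation is measured as luciferase luminescence in Huh7 cells stably transfected with a Rab9 promoter–luciferase construct, following 24 h compound exposure at 37 °C and 10 min reagent incubation at ambient temperature.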
A number is an active result; [ ] = remark or other dose. Only some compounds are listed: those with a hit (about 7.5% of all), similar ones and a draw of the others. Calls come from the whole dose curve; as a rule, active = well fitted curve in the direction sought with a large enough effect; inconclusive = small, poorly fitted or top-dose-only effect, or another doubt; inactive = no such curve, though single readings can be large; an effect the other way counts as inactive or inconclusive.

`Cn1c(N)c(C(=O)CSc2nnc(NC3CCCCC3)s2)c(=O)n(C)c1=O` gave ELG1 genotoxic inactive, FLuc modulator inactive, NPC1 prom act inactive and Rab9 promoter act inactive.
For C#CCn1cc(/C=N/NC(=O)c2cc3ccccc3o2)c2ccccc21 the results were ELG1 genotoxic inactive, FLuc modulator 12µM, NPC1 prom act inactive, SMN2 splice up inactive, KinaseGlo FLuc inactive and Rab9 promoter act inactive.
O=C(CCn1c2c(c3ccccc31)CCCC2)NNC(=O)c1ccccc1[N+](=O)[O-] was read as ELG1 genotoxic inactive, FLuc modulator inconclusive, NPC1 prom act inactive, SMN2 splice up inactive, KinaseGlo FLuc inactive and Rab9 promoter act inactive.
For CC1C(=O)NN=C1C(=O)N/N=C\C(Br)=C\c1ccccc1 (stereo unspecified) the results were ELG1 genotoxic inconclusive, FLuc modulator 1.5µM, NPC1 prom act 2.5µM, SMN2 splice up 22µM, KinaseGlo FLuc inactive and Rab9 promoter act 2.2µM.
C[C@H](CO)N1C[C@H](C)[C@@H](CN(C)S(=O)(=O)c2cccs2)Oc2ccc(NS(=O)(=O)c3ccc(F)cc3)cc2C1=O was read as ELG1 genotoxic inactive.
Screening Cn1c(=O)c2c(nc(N3CCOCC3)n2Cc2ccc(Br)cc2)n(C)c1=O returned FLuc modulator inactive and SMN2 splice up inactive.
Screening CC(C)c1ccc(C2=CC(c3ccc(C(C)C)cc3)n3nnnc3N2)cc1 (stereo unspecified) returned FLuc modulator 2.7µM.
Screening CCc1ccc(C(=O)c2cn(CC(=O)Nc3cc(F)ccc3F)c3nc(C)ccc3c2=O)cc1 returned FLuc modulator inactive.
Screening CC(C)Cc1cc(C(=O)Nc2c(F)cc(F)cc2Br)no1 returned ELG1 genotoxic inconclusive, FLuc modulator inconclusive, NPC1 prom act inactive, SMN2 splice up inactive, KinaseGlo FLuc inactive and Rab9 promoter act inactive.
For Nc1[nH]c(=O)[nH]c(=O)c1N=Nc1ccccc1Cl the results were ELG1 genotoxic inactive[9.26 µM], FLuc modulator inconclusive, NPC1 prom act inactive and Rab9 promoter act inactive.
Screening O=C(c1cc2cc(Br)ccc2[nH]1)N1CCc2ccccc21 returned ELG1 genotoxic inactive, FLuc modulator inactive, NPC1 prom act 5.01µM and Rab9 promoter act inactive.
`COC(=O)c1ccc(NC(=O)COc2cccc(-n3cnnn3)c2)cc1` gave ELG1 genotoxic inactive, FLuc modulator inactive, NPC1 prom act inactive and Rab9 promoter act inactive.
Screening O=C(NNC(=O)c1ccccc1C(=O)O)c1ccc(-c2ccccc2)cc1 returned ELG1 genotoxic inactive, FLuc modulator 16.9µM, NPC1 prom act inactive, SMN2 splice up inactive, KinaseGlo FLuc inactive and Rab9 promoter act inactive.
Cc1ccc(-c2cc(NC(=O)c3ccccc3Cl)on2)cc1 was read as FLuc modulator inconclusive and SMN2 splice up 13µM.
For Cc1ccc(-c2cc(-c3c(C)nn(C)c(=O)c3N)[nH]n2)cc1 the results were ELG1 genotoxic inactive, FLuc modulator inconclusive, NPC1 prom act inactive and Rab9 promoter act inactive.
Cc1ccc(NC(=O)c2ccc(Br)o2)cc1S(=O)(=O)N(C)C was read as ELG1 genotoxic inactive, FLuc modulator 13.5µM, NPC1 prom act inconclusive, SMN2 splice up inconclusive, KinaseGlo FLuc inactive and Rab9 promoter act inconclusive.

Screening data (PubChem)
